In PubChem BioAssay (NCI):
The panel holds about 83,000 compounds, 20% with a hit somewhere; the sample as a whole holds those more often.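 Values shown are percent growth following 48 h exposure of cells in 96-well plates to a single concentration of compound; below 10 was considered active.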 A number with no mark means an inactive call. Active and inactive are the calls of the source.

Assays:
Assay in all cases: NCI-60 one-dose screen, 48 h (100 = growth as untreated, 0 = no growth, -100 = all killed)
Conditions in all cases: 10 µM unless noted
[1] = tested on: SK-MEL-2 melanoma
[2] = tested on: EKVX NSCLC
[3] = tested on: SN12C renal
[4] = tested on: UO-31 renal
[5] = tested on: TK-10 renal
[6] = tested on: ACHN renal
[7] = tested on: CAKI-1 renal
[8] = tested on: A498 renal
[9] = tested on: CCRF-CEM leukemia
[10] = tested on: SR leukemia
[11] = tested on: RPMI-8226 leukemia
[12] = tested on: OVCAR-8 ovarian
[13] = tested on: OVCAR-5 ovarian
[14] = tested on: IGROV1 ovarian
[15] = tested on: OVCAR-3 ovarian
[16] = tested on: HS 578T breast
[17] = tested on: NCI/ADR-RES ovarian
[18] = tested on: OVCAR-4 ovarian
[19] = tested on: SK-OV-3 ovarian
[20] = tested on: MOLT-4 leukemia

C#CCN(C)CCCOc1ccc(NCc2ccc(C(=O)NO)cc2)cc1Cl
growth [1]: 15% | growth [2]: 35.5% | growth [3]: 37.8% | growth [4]: -13.7% (active) | growth [5]: -3.24% (active) | growth [6]: 9.03% (active) | growth [7]: 8.63% (active) | growth [8]: -14.9% (active) | growth [9]: 13.7% | growth [10]: 15.7% | growth [11]: 9.94% (active) | growth [12]: 14.7% | growth [13]: 23.4% | growth [14]: 15.6% | growth [15]: 24.3% | growth [16]: 25% | growth [17]: 7.57% (active)

COC(=O)CCSC1=C(C)C(=O)c2ccccc2C1=O
growth [1]: 107% | growth [2]: 74.2% | growth [3]: 92.5% | growth [4]: 64.6% | growth [5]: 162% | growth [6]: 82.6% | growth [7]: 80.4% | growth [8]: 116% | growth [9]: 45.7% | growth [10]: 71% | growth [11]: 45.3% | growth [12]: 85.8% | growth [13]: 104% | growth [18]: 75.6% | growth [19]: 97.7% | growth [14]: 80.8% | growth [15]: 69% | growth [16]: 91.8% | growth [17]: 83.5%

O=C(Nc1ccccc1)Nc1nc2ccc([N+](=O)[O-])cc2[nH]1
growth [1]: 53.9% | growth [2]: 43.6% | growth [3]: 62.7% | growth [4]: 44.2% | growth [5]: 39.1% | growth [6]: 37.6% | growth [7]: 27.1% | growth [8]: 11.1% | growth [9]: 52.2% | growth [10]: 70.4% | growth [11]: 46.1% | growth [12]: 66.9% | growth [13]: 75.2% | growth [18]: 23.5% | growth [19]: 73.4% | growth [14]: 45.9% | growth [15]: 38.3% | growth [16]: 75.5% | growth [17]: 69.1%

Brc1ccc(-c2cc(-c3ccc4c(c3)OCCO4)n[nH]2)s1
growth [1]: 55.3% | growth [2]: 48.4% | growth [3]: 54.3% | growth [4]: 44.5% | growth [5]: 105% | growth [6]: 47.9% | growth [7]: 31.7% | growth [8]: 40.3% | growth [9]: 18.1% | growth [10]: 17.7% | growth [11]: 13.4% | growth [12]: 36% | growth [13]: 58.1% | growth [18]: 71.7% | growth [19]: 55.1% | growth [14]: 34.6% | growth [16]: 51.4% | growth [17]: 6.64% (active)

Clc1ccc(CSc2nnc(-c3ccc(Cl)cc3)n2-c2ccccc2)cc1
growth [1]: 85.9% | growth [2]: 86.6% | growth [3]: 82.9% | growth [4]: 68.2% | growth [5]: 93.3% | growth [6]: 55.5% | growth [7]: 62.9% | growth [8]: 68% | growth [9]: 97.4% | growth [10]: 91.7% | growth [11]: 94.4% | growth [12]: 46.3% | growth [13]: 104% | growth [18]: 16% | growth [19]: 48.3% | growth [14]: 75.9% | growth [15]: 101% | growth [16]: 43.7% | growth [17]: 54.2%

CCOC(=O)c1c(NC(=O)c2ccc(C(F)(F)F)cc2)sc2c3c(ccc12)OCN(C)C3
growth [1]: 72.8% | growth [2]: 79.5% | growth [3]: 48.1% | growth [4]: 70.9% | growth [5]: -15.7% (active) | growth [6]: -14.5% (active) | growth [7]: -23.9% (active) | growth [8]: 89.1% | growth [9]: 2.17% (active) | growth [10]: -29.8% (active) | growth [11]: -36.9% (active) | growth [12]: -48% (active) | growth [13]: 54.2% | growth [19]: 93.5% | growth [14]: 41.9% | growth [15]: 2.17% (active) | growth [16]: 78.7% | growth [17]: 51.9%

CC1=Cc2ccccc2OC12C=Cc1ccccc1O2 (stereo unspecified)
growth [1]: 115% | growth [2]: 82.2% | growth [3]: 102% | growth [4]: 69% | growth [5]: 180% | growth [6]: 88.4% | growth [7]: 78.5% | growth [8]: 117% | growth [9]: 105% | growth [10]: 103% | growth [11]: 104% | growth [12]: 103% | growth [13]: 102% | growth [18]: 105% | growth [19]: 102% | growth [14]: 69.1% | growth [16]: 106% | growth [17]: 98.6%

O=C(CSc1cc[n+](CCCCO)c2ccccc12)n1ccc2ccccc21
growth [1]: 111% | growth [2]: 89.3% | growth [3]: 103% | growth [4]: 63.6% | growth [5]: 155% | growth [6]: 96.4% | growth [7]: 81.9% | growth [8]: 114% | growth [9]: 107% | growth [10]: 90.3% | growth [11]: 103% | growth [12]: 95.5% | growth [13]: 102% | growth [19]: 91% | growth [14]: 20.2% | growth [15]: 104% | growth [16]: 106% | growth [17]: 105%

CC(C)(C)c1cc(NC(=O)Nc2ccc(-c3cn4c5c(sc4n3)CCc3cn(CCCN4CCCCC4)cc3-5)cc2)no1
growth [1]: 108% | growth [2]: -80.5% (active) | growth [3]: -86.3% (active) | growth [4]: -70.3% (active) | growth [5]: -89.3% (active) | growth [6]: -99.7% (active) | growth [7]: -97.2% (active) | growth [8]: 74.5% | growth [9]: 3.37% (active) | growth [10]: -14% (active) | growth [11]: -19.5% (active) | growth [12]: -52% (active) | growth [13]: -32.4% (active) | growth [18]: -78.4% (active) | growth [19]: 97% | growth [14]: -78.5% (active) | growth [16]: 38.4% | growth [17]: -43% (active)

O=C1Nc2ccccc2/C1=N\c1nnc(-c2ccccc2)o1
growth [1]: 96.4% | growth [2]: 67.9% | growth [3]: 104% | growth [4]: 75.5% | growth [5]: 224% | growth [6]: 88.2% | growth [7]: 88.2% | growth [8]: 90.7% | growth [9]: 96.2% | growth [10]: 105% | growth [11]: 101% | growth [12]: 102% | growth [13]: 106% | growth [18]: 98.7% | growth [19]: 82.5% | growth [14]: 72.1% | growth [16]: 90.1% | growth [17]: 95.6%

Brc1cc(-c2cc(-c3ccc4c(c3)OCCO4)[nH]n2)cs1
growth [1]: 62.7% | growth [2]: 62.4% | growth [3]: 65% | growth [4]: 54.6% | growth [5]: 138% | growth [6]: 56% | growth [7]: 33.8% | growth [8]: 48.6% | growth [9]: 23.4% | growth [10]: 14.2% | growth [11]: 29.9% | growth [12]: 51.8% | growth [13]: 75.8% | growth [18]: 83.5% | growth [19]: 62.5% | growth [14]: 50.8% | growth [16]: 61.1% | growth [17]: 17.4%

COc1cc(C(=O)c2cc(C(C)=O)c3c(C)cccn23)cc(OC)c1OC
growth [1]: 98.9% | growth [2]: 99% | growth [3]: 80.9% | growth [4]: 75.6% | growth [5]: 108% | growth [6]: 97.9% | growth [7]: 84.5% | growth [8]: -10.4% (active) | growth [9]: 96.1% | growth [10]: 96.5% | growth [11]: 95.5% | growth [12]: 106% | growth [13]: 95.8% | growth [18]: 90.8% | growth [14]: 97.6% | growth [15]: 115% | growth [16]: 90.7% | growth [17]: 97.9%

CNC(=O)c1cc(-c2ccc(NC(=S)Nc3cccc(C(F)(F)F)c3)cc2)nc2cccnc12
growth [1]: 103% | growth [2]: 98.1% | growth [3]: 97.3% | growth [4]: 81.8% | growth [5]: 102% | growth [6]: 94.8% | growth [7]: 91.3% | growth [9]: 88% | growth [20]: 117% | growth [10]: 80.8% | growth [11]: 95.2% | growth [12]: 93.9% | growth [13]: 102% | growth [18]: 96.6% | growth [14]: 103% | growth [15]: 109% | growth [16]: 105% | growth [17]: 95.3%
